Screening results as filed in PubChem BioAssay.
Shown are actives, neighbours in structure and some others; about 1.7% of the full set was active somewhere.
SUMO1 PPI mod: modulators of SUMO1 protein-protein interactions, primary screen, biochemical, uHTS. actives 0.33% (n = 360,000). inhibition, % at 20 µM. AID 602429, 2012. Small ubiquitin-related modifier 1 (Homo sapiens), P63165. SUMO1 binding to a labelled peptide, TR-FRET, 1 h; in the data active = inhibition above about 37%
Target sequence (P63165 whole entry, looked up): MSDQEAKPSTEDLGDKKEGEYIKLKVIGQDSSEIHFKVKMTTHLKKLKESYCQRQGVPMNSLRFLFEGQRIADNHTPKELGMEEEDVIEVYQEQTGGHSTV
Rin1 Abl inh: inhibitors of Rin1-Abl protein binding, primary screen, biochemical, TR-FRET. inhibition, % at 7.35 µM. Tyrosine-protein kinase ABL1 (Homo sapiens) + Ras and Rab interactor 1 (Homo sapiens), …. actives 0.4% (n = 360,000); in the data active = inhibition above about 5%, passing the limit was not always enough
Neddyl block: inhibitors of cullin neddylation, primary screen, biochemical, TR-FRET, uHTS, NAE and Ubc12; NEDD8-conjugating enzyme Ubc12 (Homo sapiens) + NEDD8-activating enzyme E1 regulatory …; inhibition, % at 25 µM; actives 0.58% (n = 360,000); AID 651699, 2012; in the data active = inhibition above about 36%
ATG4B inh: ATG4B protease inhibitors, primary screen, biochemical, fluorescence, uHTS. Cysteine protease ATG4B (Homo sapiens), Q9Y4P1. ATG4B cleavage of LC3-PLA2, NBD-HPC fluorescence, 1 h. inhibition, % at 8.33 µM. actives 0.51% (n = 340,000). AID 504462, 2011; in the data active = inhibition above about 40%
* hit, by the source's call; · = not tested or not shown.

SMILES	SUMO1 PPI mod	Rin1 Abl inh	Neddyl block	ATG4B inh
COc1cccc(S(=O)(=O)N(C)C[C@@H]2OCc3cnnn3CCCC(=O)N([C@@H](C)CO)C[C@H]2C)c1	1.8	2.9	1.9	·
CC(C)=CCOc1ccc2c(C)c(CCC(=O)N3C[C@H]4C[C@@H](C3)c3cccc(=O)n3C4)c(=O)oc2c1C	4.6	-0.3	·	·
NC(=O)c1ccsc1NC(=O)c1cc(=O)c2ccccc2o1	63.4*	-2.9	-37.1	-7.4
O=C1NC[C@@H](CCCCN2C[C@H](Cc3ccccc3)N(CC3CCCCC3)C(=O)C2=O)N(CC2CCCCC2)C1=O	-3.2	·	-0.4	·
COc1ccc2oc(=Nc3ccc(C(=O)O)cc3)c(C(=O)NCc3ccco3)cc2c1	64.8*	-0.1	0.7	-3.2
CC(C)CNc1ncnc2c1ncn2[C@H]1CN(Cc2cccs2)C[C@@H](CO)O1	0.4	1.4	0.0	·
Cc1[nH]c2ccccc2c1/C=N/n1cnnc1	-2.8	2.8	-10.2	-4.4
COc1ccc2nc3sc(C(=O)NCCN4CCc5ccccc5C4)cc3cc2c1	-6.7	-6.6	0.3	-0.1
C=CCNC(=O)c1cc2c(=O)n3cccc(C)c3nc2s1	-26.6	-2.1	·	-2.4
COc1ccc(-c2csc(/C(C#N)=C\c3ccc(O)c([N+](=O)[O-])c3)n2)cc1OC	38.5*	-2.8	-63.0	9.6
Cc1cc(C2=CC(=O)C[C@H](c3ccc(F)cc3)C2)ccc1F	-4.9	-0.9	-27.0	·
COc1cccc(C(N)c2nc(-c3csc4ccccc34)cs2)c1 (centres undefined)	-4.2	-1.2	-34.3	·
COc1ccccc1NS(=O)(=O)c1cccc(C(=O)N/N=C/c2cn(-c3ccccc3)nc2-c2ccccc2)c1	-3.9	1.6	38.3*	-3.4
CC(=O)O[C@H]1[C@@H](O)[C@H](O)[C@H](Oc2c(O)c(C)c3c4c2[C@@H](C)CC[C@@H]4[C@@H](C)C[C@@H]3C=C(C)C)O[C@H]1C	4.2	-0.3	1.6	·
Cc1ccc(CN2C(=O)N/C(=C/c3ccc(-c4ccc(C(=O)O)cc4)o3)C2=O)cc1	38.5*	-4.0	·	12.6
O=C1c2ccccc2C(c2nc3ccccc3[nH]2)N1c1ccccn1 (centres undefined)	-4.5	3.9	19.7	·
OC(c1cccc(Cl)c1)c1nc(-c2csc3ccccc23)cs1 (centres undefined)	2.9	0.1	-30.7	·
OC(COCc1ccc2c(c1)OCO2)CN1CCCCC1 (centres undefined)	0.0	-4.0	2.4	-2.3
COCCn1c(C)cc(/C=N/NC(=O)c2cc3ccccc3cc2O)c1C	1.2	1.4	50.5*	-13.9
O=C(O)c1ccc(-n2cccc2/C=C2/NC(=O)N(c3cccc(Cl)c3)C2=O)cc1	-2.3	1.0	-2.9	5.5
O=c1oc2cc(O)ccc2c2oc3cc(O)ccc3c12	47.6*	-2.7	·	-5.9
CCC(C)Sc1nnc(CSc2nc(C)cc(C)n2)n1C (centres undefined)	-5.2	2.1	-7.2	-6.8
C/C=C(\C)C(=O)O[C@@H]([C@H](O)c1cc2ccc(=O)oc2cc1OC)C(C)(C)O	3.7	1.0	·	-7.9
O=C(O)c1cc(-c2ccc(/C=C3\NC(=O)N(c4ccccc4)C3=O)o2)ccc1Cl	8.8	-2.1	42.9*	6.0
COc1cc(/C=C(\CCC(=O)O)c2nc3ccccc3s2)ccc1OCC(=O)Nc1c(Cl)cccc1Cl	95.0*	1.8	43.7*	-5.9
SMILES	SUMO1 PPI mod	Rin1 Abl inh	Neddyl block	ATG4B inh
CC[N+]1(C)CCC(O)(/C=C/c2ccccc2)C(C(=O)/C=C/c2ccccc2)C1 (centres undefined)	-7.2	1.6	3.2	1.1
Nc1c(Cl)ncnc1Nc1ccc(C(=O)O)cc1	2.1	6.4	10.0	3.2
O=C(NC1CCCN(Cc2ccc(Cl)cc2)C1)c1cnc2ccccn2c1=O (centres undefined)	-9.4	-3.8	40.7*	2.8
O=C(C1CC(=O)N(c2ccc(F)c(Cl)c2)C1)N1CCOCC1 (centres undefined)	2.9	-2.6	2.4	·
Cc1cc(F)ccc1S(=O)(=O)N1CCCOC1CNC(=O)C(=O)NCCc1ccco1 (centres undefined)	-2.0	3.1	3.9	·
Cc1cc(C)c2c(c1)NC(C(=O)O)C1CC=CC21 (centres undefined)	42.4*	0.5	1.1	23.0
CCn1c(SCc2nc3sc(C(=O)O)c(C)c3c(=O)[nH]2)nc2ccccc21	40.7*	2.3	12.1	-7.2
COc1ccc(Cl)cc1NC(=O)NC1CCCCC1	1.1	0.6	-0.3	8.2
COc1ccc(CCNC(=O)c2cc3c(=O)n4cccc(C)c4nc3s2)cc1OC	40.0*	-0.5	29.0	-9.3
